B1: unnamed (peptide)
chain: VQQDSLPKLPFRSWG

These binders were tested against AgAbp1 (assay: SPOT peptide array binding signal intensity (averaged, normalized) (arbitrary units (background-subtracted, floor 0; scale differs between SH3 domains)); higher = stronger binding of the SH3 domain to the peptide).
Outline: (§1)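 Peptides were synthetic 15-mers on cellulose membranes, with every cysteine replaced by serine. They were incubated overnight at 4°C with GST-SH3 domains from four yeast species at 10 μg/ml in TBS-based blocking buffer. Binding signal, the replicate-averaged normalized and background-subtracted spot intensity, is in arbitrary units that differ between domains.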

Row | Binder | SPOT peptide array binding signal intensity
1 | B1 | 9.5

These binders were tested against AgBbc1 in the same assay as above.
Outline: as §1

Row | Binder | SPOT peptide array binding signal intensity
2 | B1 | 38.2

The binders below were run against AgBem1-D1 in the same assay as above.
Outline: as §1

Row | Binder | SPOT peptide array binding signal intensity
3 | B1 | 3.5

What follows are binders tested against AgBzz1-D1 in the same assay as above.
Outline: as §1

Row | Binder | SPOT peptide array binding signal intensity
4 | B1 | 68.5

What follows are binders tested against AgBzz1-D2 in the same assay as above.
Outline: as §1

Row | Binder | SPOT peptide array binding signal intensity
5 | B1 | 5.5

What follows are binders tested against AgCyk3 in the same assay as above.
Outline: as §1

Row | Binder | SPOT peptide array binding signal intensity
6 | B1 | 29

These binders were tested against AgFus1 in the same assay as above.
Outline: as §1

Row | Binder | SPOT peptide array binding signal intensity
7 | B1 | ≤ 0

The binders below were run against AgHof1 in the same assay as above.
Outline: as §1

Row | Binder | SPOT peptide array binding signal intensity
8 | B1 | 368

What follows are binders tested against AgHse1 in the same assay as above.
Outline: as §1

Row | Binder | SPOT peptide array binding signal intensity
9 | B1 | 1

These binders were tested against AgLsb1 in the same assay as above.
Outline: as §1

Row | Binder | SPOT peptide array binding signal intensity
10 | B1 | 295

What follows are binders tested against AgLsb4 in the same assay as above.
Outline: as §1

Row | Binder | SPOT peptide array binding signal intensity
11 | B1 | 3220

The binders below were run against AgMyo5 in the same assay as above.
Outline: as §1

Row | Binder | SPOT peptide array binding signal intensity
12 | B1 | ≤ 0

Each binder was assayed against AgNbp2 in the same assay as above.
Outline: as §1

Row | Binder | SPOT peptide array binding signal intensity
13 | B1 | ≤ 0

Each binder was assayed against AgRvs167 in the same assay as above.
Outline: as §1

Row | Binder | SPOT peptide array binding signal intensity
14 | B1 | 83.3

These binders were tested against AgSho1 in the same assay as above.
Outline: as §1

Row | Binder | SPOT peptide array binding signal intensity
15 | B1 | 20

What follows are binders tested against AgSla1-D1-D2 in the same assay as above.
Outline: as §1

Row | Binder | SPOT peptide array binding signal intensity
16 | B1 | ≤ 0

These binders were tested against AgSla1-D3 in the same assay as above.
Outline: as §1

Row | Binder | SPOT peptide array binding signal intensity
17 | B1 | ≤ 0

The binders below were run against CaAbp1-D1 in the same assay as above.
Outline: as §1

Row | Binder | SPOT peptide array binding signal intensity
18 | B1 | 16

What follows are binders tested against CaAbp1-D2 in the same assay as above.
Outline: as §1

Row | Binder | SPOT peptide array binding signal intensity
19 | B1 | 13

What follows are binders tested against CaBbc1 in the same assay as above.
Outline: as §1

Row | Binder | SPOT peptide array binding signal intensity
20 | B1 | 220

Each binder was assayed against CaBem1-D1 in the same assay as above.
Outline: as §1

Row | Binder | SPOT peptide array binding signal intensity
21 | B1 | ≤ 0

The binders below were run against CaBzz1-D1 in the same assay as above.
Outline: as §1

Row | Binder | SPOT peptide array binding signal intensity
22 | B1 | 53

These binders were tested against CaBzz1-D2 in the same assay as above.
Outline: as §1

Row | Binder | SPOT peptide array binding signal intensity
23 | B1 | 27.5

These binders were tested against CaCyk3 in the same assay as above.
Outline: as §1

Row | Binder | SPOT peptide array binding signal intensity
24 | B1 | 8

These binders were tested against CaFus1 in the same assay as above.
Outline: as §1

Row | Binder | SPOT peptide array binding signal intensity
25 | B1 | 24

Each binder was assayed against CaHof1 in the same assay as above.
Outline: as §1

Row | Binder | SPOT peptide array binding signal intensity
26 | B1 | 4

The binders below were run against CaHse1 in the same assay as above.
Outline: as §1

Row | Binder | SPOT peptide array binding signal intensity
27 | B1 | 9.25

Each binder was assayed against CaLsb1 in the same assay as above.
Outline: as §1

Row | Binder | SPOT peptide array binding signal intensity
28 | B1 | ≤ 0

What follows are binders tested against CaLsb4 in the same assay as above.
Outline: as §1

Row | Binder | SPOT peptide array binding signal intensity
29 | B1 | 6890

These binders were tested against CaMyo5 in the same assay as above.
Outline: as §1

Row | Binder | SPOT peptide array binding signal intensity
30 | B1 | 0.5

The binders below were run against CaNbp2 in the same assay as above.
Outline: as §1

Row | Binder | SPOT peptide array binding signal intensity
31 | B1 | 14.5

Each binder was assayed against CaRvs167 in the same assay as above.
Outline: as §1

Row | Binder | SPOT peptide array binding signal intensity
32 | B1 | 1260

The binders below were run against CaRvs167-3 in the same assay as above.
Outline: as §1

Row | Binder | SPOT peptide array binding signal intensity
33 | B1 | 8.5

The binders below were run against CaSho1 in the same assay as above.
Outline: as §1

Row | Binder | SPOT peptide array binding signal intensity
34 | B1 | 27

Each binder was assayed against CaSla1-D1-D2 in the same assay as above.
Outline: as §1

Row | Binder | SPOT peptide array binding signal intensity
35 | B1 | 14

What follows are binders tested against CaSla1-D3 in the same assay as above.
Outline: as §1

Row | Binder | SPOT peptide array binding signal intensity
36 | B1 | 1.5

The binders below were run against ScAbp1 in the same assay as above.
Outline: as §1

Row | Binder | SPOT peptide array binding signal intensity
37 | B1 | 6.5

These binders were tested against ScBbc1 in the same assay as above.
Outline: as §1

Row | Binder | SPOT peptide array binding signal intensity
38 | B1 | 3.75

What follows are binders tested against ScBem1-D1 in the same assay as above.
Outline: as §1

Row | Binder | SPOT peptide array binding signal intensity
39 | B1 | 0.5

Each binder was assayed against ScBzz1-D1 in the same assay as above.
Outline: as §1

Row | Binder | SPOT peptide array binding signal intensity
40 | B1 | ≤ 0

The binders below were run against ScBzz1-D2 in the same assay as above.
Outline: as §1

Row | Binder | SPOT peptide array binding signal intensity
41 | B1 | 8

The binders below were run against ScCyk3 in the same assay as above.
Outline: as §1

Row | Binder | SPOT peptide array binding signal intensity
42 | B1 | 2

What follows are binders tested against ScFus1 in the same assay as above.
Outline: as §1

Row | Binder | SPOT peptide array binding signal intensity
43 | B1 | ≤ 0

These binders were tested against ScHof1 in the same assay as above.
Outline: as §1

Row | Binder | SPOT peptide array binding signal intensity
44 | B1 | 178

What follows are binders tested against ScHse1 in the same assay as above.
Outline: as §1

Row | Binder | SPOT peptide array binding signal intensity
45 | B1 | 25

What follows are binders tested against ScLsb1 in the same assay as above.
Outline: as §1

Row | Binder | SPOT peptide array binding signal intensity
46 | B1 | 85.5

The binders below were run against ScLsb2 in the same assay as above.
Outline: as §1

Row | Binder | SPOT peptide array binding signal intensity
47 | B1 | 38.5

Each binder was assayed against ScLsb3 in the same assay as above.
Outline: as §1

Row | Binder | SPOT peptide array binding signal intensity
48 | B1 | 5130

What follows are binders tested against ScLsb4 in the same assay as above.
Outline: as §1

Row | Binder | SPOT peptide array binding signal intensity
49 | B1 | 3050

The binders below were run against ScMyo3 in the same assay as above.
Outline: as §1

Row | Binder | SPOT peptide array binding signal intensity
50 | B1 | ≤ 0

These binders were tested against ScMyo5 in the same assay as above.
Outline: as §1

Row | Binder | SPOT peptide array binding signal intensity
51 | B1 | ≤ 0

What follows are binders tested against ScNbp2 in the same assay as above.
Outline: as §1

Row | Binder | SPOT peptide array binding signal intensity
52 | B1 | ≤ 0

Each binder was assayed against ScPex13 in the same assay as above.
Outline: as §1

Row | Binder | SPOT peptide array binding signal intensity
53 | B1 | 2500

These binders were tested against ScRvs167 in the same assay as above.
Outline: as §1

Row | Binder | SPOT peptide array binding signal intensity
54 | B1 | 2720

These binders were tested against ScSho1 in the same assay as above.
Outline: as §1

Row | Binder | SPOT peptide array binding signal intensity
55 | B1 | 300

The binders below were run against ScSla1-D1-D2 in the same assay as above.
Outline: as §1

Row | Binder | SPOT peptide array binding signal intensity
56 | B1 | 3.5

Each binder was assayed against ScSla1-D3 in the same assay as above.
Outline: as §1

Row | Binder | SPOT peptide array binding signal intensity
57 | B1 | ≤ 0

What follows are binders tested against SpAbp1-D1 in the same assay as above.
Outline: as §1

Row | Binder | SPOT peptide array binding signal intensity
58 | B1 | 25

The binders below were run against SpBbc1 in the same assay as above.
Outline: as §1

Row | Binder | SPOT peptide array binding signal intensity
59 | B1 | 5.25

Each binder was assayed against SpBzz1-D1 in the same assay as above.
Outline: as §1

Row | Binder | SPOT peptide array binding signal intensity
60 | B1 | 275

What follows are binders tested against SpBzz1-D2 in the same assay as above.
Outline: as §1

Row | Binder | SPOT peptide array binding signal intensity
61 | B1 | 1

These binders were tested against SpCyk3 in the same assay as above.
Outline: as §1

Row | Binder | SPOT peptide array binding signal intensity
62 | B1 | 15.5

The binders below were run against SpHof1 in the same assay as above.
Outline: as §1

Row | Binder | SPOT peptide array binding signal intensity
63 | B1 | 11.2

These binders were tested against SpHof1-2 in the same assay as above.
Outline: as §1

Row | Binder | SPOT peptide array binding signal intensity
64 | B1 | 258

The binders below were run against SpHof1-3 in the same assay as above.
Outline: as §1

Row | Binder | SPOT peptide array binding signal intensity
65 | B1 | 865

Each binder was assayed against SpHse1 in the same assay as above.
Outline: as §1

Row | Binder | SPOT peptide array binding signal intensity
66 | B1 | 77.5

These binders were tested against SpLsb1 in the same assay as above.
Outline: as §1

Row | Binder | SPOT peptide array binding signal intensity
67 | B1 | 3.5

The binders below were run against SpLsb4 in the same assay as above.
Outline: as §1

Row | Binder | SPOT peptide array binding signal intensity
68 | B1 | 6040

These binders were tested against SpMyo1 in the same assay as above.
Outline: as §1

Row | Binder | SPOT peptide array binding signal intensity
69 | B1 | ≤ 0

Each binder was assayed against SpNbp2 in the same assay as above.
Outline: as §1

Row | Binder | SPOT peptide array binding signal intensity
70 | B1 | 1

These binders were tested against SpPex13 in the same assay as above.
Outline: as §1

Row | Binder | SPOT peptide array binding signal intensity
71 | B1 | 5

These binders were tested against SpRvs167 in the same assay as above.
Outline: as §1

Row | Binder | SPOT peptide array binding signal intensity
72 | B1 | 2610

These binders were tested against SpSla1-D1-D2 in the same assay as above.
Outline: as §1

Row | Binder | SPOT peptide array binding signal intensity
73 | B1 | 3.5

These binders were tested against SpSla1-D3 in the same assay as above.
Outline: as §1

Row | Binder | SPOT peptide array binding signal intensity
74 | B1 | ≤ 0
